# Test results published in PubChem BioAssay (EPA / NIEHS).
# Records with an inconclusive call do not appear. Active and inactive are the calls of the source. How the source made its calls: active means hit-call score of the fitted dose curve at least 0.9, where 1 is the maximum; inconclusive means response in the unintended direction; inactive means score below 0.9.
# Target: Estrogen receptor (Homo sapiens) (UniProt P03372)
# Assay: OT_ER_ERaERa_0480: Odyssey Thera (OT) 8-hour HEK293T Protein-Complementation Assay for Estrogen Receptor-alpha/-alpha Homodimer (AID 2283351);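 further: rise in fluorescence from reassembled reporter fragments on ERα LBD homodimer in nucleus or whole cell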
# Description: OT_ER_ERaERa_0480 is a cell-based assay that uses HEK293T, a human kidney cell line, with measurements taken at 8 hours after chemical dosing in a 384-well plate.OT_ER_ERaERa_0480 is one of one assay component(s) measured or calculated from the OT_ER_ERaERa_0480 assay. It is designed to make measurements of protein fragment complementation, a form of binding reporter, as detected with fluorescence intensity signals by Protein-fragment Complementation technology.Data from the assay component OT_ER_ERaERa_0480 was analyzed into 1 assay endpoint. This assay endpoint, OT_ER_ERaERa_0480, was analyzed in the positive analysis fitting direction relative to DMSO as the negative control and baseline of activity. Using a type of binding reporter, measures of receptor for gain-of-signal activity can be used to understand the binding at the pathway-level as they relate to the gene ESR1. Furthermore, this assay endpoint can be referred to as a primary readout, because the performed assay has only produced 1 assay endpoint. To generalize the intended target to other relatable targets, this assay endpoint is annotated to the nuclear receptor intended target family, where the subfamily is steroidal.
# Protein-fragment complementation assay, or PCA, is a method for the identification and quantification of protein-protein interactions. In the PCA, the proteins of interest ("bait" and "prey") are each covalently linked to fragments of a third protein (e.g. DHFR, which acts as a "reporter"). Interaction between the bait and the prey proteins brings the fragments of the reporter protein in close proximity to allow them to form a functional reporter protein whose activity can be measured. The OT ER alpha / ER alpha assay is a homodimer PCA of the ligand binding domain (amino acids 310-547) of human ER alpha stably expressed in HEK293T cells. […] Fluorescent signal in the basal state of the assay is very low and is primarily punctuate and cytoplasmic. Modulation of this assay is quantified as an increase in mean fluorescence intensity in the nucleus (for agonists) or in the nucleus and cytoplasm (antagonists) relative to vehicle controls, and can be quantified on a high content imaging device or a laser scanning cytometer. The latter instrument is favored for this assay because of the rapid mode of data acquisition, the ability to acquire data from the entire cell population in a well (as opposed to a fraction of the well on the high content devices) and the larger dynamic range typically achieved with this instrument. To assess sensitivity of the ER alpha/ER alpha LBD assay to ligand, cells were treated with the ER agonist 17 beta-estradiol (E2) in 10-point concentration- response format for 8 hours and monitored response on a laser scanning plate cytometer (Acumen eX3; TTP Lab Tech).
# Estrogen receptor (Homo sapiens), sequence (P03372 whole entry, looked up, the tested form may be a part): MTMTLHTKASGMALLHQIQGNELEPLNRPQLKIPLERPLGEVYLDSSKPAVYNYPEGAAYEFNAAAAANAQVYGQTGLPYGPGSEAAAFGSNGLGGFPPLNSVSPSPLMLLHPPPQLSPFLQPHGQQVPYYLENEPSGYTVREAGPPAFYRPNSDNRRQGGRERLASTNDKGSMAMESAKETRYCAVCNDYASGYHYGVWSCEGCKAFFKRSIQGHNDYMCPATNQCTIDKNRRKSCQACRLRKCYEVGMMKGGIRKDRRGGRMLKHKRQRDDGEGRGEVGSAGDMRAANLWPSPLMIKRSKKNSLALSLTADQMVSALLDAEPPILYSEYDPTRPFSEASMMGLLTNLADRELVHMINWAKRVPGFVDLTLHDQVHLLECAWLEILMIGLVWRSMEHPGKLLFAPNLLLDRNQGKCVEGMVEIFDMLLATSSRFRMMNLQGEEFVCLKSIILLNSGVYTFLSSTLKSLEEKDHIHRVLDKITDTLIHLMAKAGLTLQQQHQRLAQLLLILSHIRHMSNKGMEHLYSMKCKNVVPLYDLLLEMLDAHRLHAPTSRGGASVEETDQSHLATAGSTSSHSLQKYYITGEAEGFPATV
Compound,outcome,AC50
Cc1cccc(O)c1,inactive,
CCCO[Si](OCCC)(OCCC)OCCC,inactive,
O=C(O)c1ccccc1O,inactive,
CCCCC(CC)COCCO (stereo not given),inactive,
CC(=O)N(C)C,inactive,
CC12CCC(C1)C(C)(C)C2O (stereo not given),inactive,
C=CC(C)CCCC(C)(C)O (stereo not given),inactive,
COc1ccc(OC)cc1,inactive,
O=C(OCc1ccccc1)c1ccccc1O,,63 µM (active)
CC(CCO)CC(C)(C)C (stereo not given),inactive,
CC(C)C(=O)c1ccccc1,inactive,
CCCC1CCC(=O)CC1,inactive,
CC(=O)CC(=O)N(C)C,inactive,
c1coc(CNc2ncnc3nc[nH]c23)c1,inactive,
CCC(=O)OC(C)(C)C1CC=C(C)CC1 (stereo not given),inactive,
FC(F)(F)c1ccc(Cl)c(Cl)c1,inactive,
CC(C)(C)c1ccc(S)cc1,inactive,
C1=COCCC1,inactive,
CCNC(=S)NCC,inactive,
CC(=O)c1ccc2ccccc2c1,inactive,

Compound,outcome,AC50
CCCc1ccc(O)cc1,,63.7 µM (active)
O=S(=O)(O)c1cc(S(=O)(=O)O)c2c(N=Nc3ccccc3)c(O)ccc2c1,inactive,
CCCCCCCCCO,inactive,
CCCCCCCCOS(=O)(=O)O,inactive,
C1CCCNCC1,inactive,
O=C(O)CS,inactive,
CC(O)CN (stereo not given),inactive,
COc1ccc2[nH]cc(CCNC(C)=O)c2c1,inactive,
O=Cc1ccccc1O,inactive,
CC(C)CCCC(C)(C)O,inactive,
CCC(C)(C)C1CCC(=O)CC1,inactive,
COC(=O)c1ccc(C(=O)OC)cc1,inactive,
CCCCCCCC(=O)N(C)C,inactive,
OCC=Cc1ccccc1,inactive,
CN(C)C,inactive,
CCc1cccc(O)c1,inactive,
C=C(C)C(N)=O,inactive,
NCCN1CCNCC1,inactive,
CN(C)C(=O)Nc1ccccc1,inactive,
CCCO,inactive,
